Molecules are shown by their SMILES. Records with an inconclusive call do not appear. Values without a mark were called inactive. The source made the active and inactive calls. Calls follow the shape of the dose curve; as a rule, active = well fitted inhibition curve with a large enough effect; inconclusive = small, poorly fitted or top-dose-only effect; inactive = no such curve, though single readings can be large or run the other way.
% is scaled to controls: 0 for no effect and ±100 for the full control effect; potency is read from the fitted curve at half-maximal effect.

The assay is described as follows: qHTS for Inhibitors of the Aldehyde Dehydrogenase Family (ALDH1A2, ALDH1A3, ALDH2, ALDH3A1) (AID 2061307). Also: nearly all actives have a fitted effect of over 50% in size. As to Potency: test system not described further here. To be noted: ALDH inhibition qHTS; series mostly up to 50.3 µM; activity change, negative = inhibition: at the top concentration.
Take `O=C(Nc1ncc(Cc2ccccc2F)s1)c1ccn(-c2ccccc2)n1`: the “activity change, negative = inhibition” value is -26.3%.
For `N#Cc1ccc(CN2CCC(N(CCc3ccccc3)Cc3ccccc3)CC2)cc1`, the “activity change, negative = inhibition” value is -18.5%.
As for `Clc1ccc(Cn2cnc3ccccc32)cc1`, the Potency is 14.1 µM (active).
Turning to `CC(=O)Nc1ccc(NC(=O)c2sc(COc3ccc(F)cc3)nc2C)cc1`, the “activity change, negative = inhibition” value is -19.1% [at 34.4 µM].
For `Cc1ccc(-c2cc(C(=O)O)c3cccc(C)c3n2)cc1`, the Potency was 7.12 µM (active).
As for `CSc1ncc(CNc2cc([N+](=O)[O-])ccc2C)c(N)n1`, the Potency was 17.8 µM (active).
Consider `CCN1C(=O)c2ccccc2S(=O)c2ccc(C(=O)NCc3cccc(C(F)(F)F)c3)cc21` (stereo not given), for which the “activity change, negative = inhibition” value was -8.59%.
Take `C=CCn1c(Sc2ncc(C#N)cc2Cl)nnc1-c1ccccc1F`: the “activity change, negative = inhibition” value is -64.2% [at 34.4 µM].
As to `Cc1cccn2c(=O)c(C(=O)NCc3cccc(F)c3)cnc12`, the “activity change, negative = inhibition” value is -35.4% [at 34.4 µM].
For the compound `Cc1cc(SCc2sc(-c3ccc(F)cc3)nc2C)ccc1OCC(=O)O`, the “activity change, negative = inhibition” value was -28.6%.
With `NCC(=O)Nc1cc(O)cc(-c2nn3c(=O)cc(N4CCNCC4)nc3s2)c1`, the “activity change, negative = inhibition” value is 0%.
Turning to `O=C(Nc1ccc(-c2nnc3n2CCCC3)cc1)Nc1ccccc1Br`, the Potency was 8.91 µM (active).
With `O=C(Nc1cc(S(=O)(=O)N2CCOCC2)ccc1N1CCCCC1)c1cc(-c2ccccn2)nc2ccccc12`, the “activity change, negative = inhibition” value was -18.7%.
Take `Cc1cc(Cl)ccc1-n1c(CCC(=O)O)ccc1-c1cccs1`: the Potency was 12.7 µM (active).
As to `[2H]C([2H])([2H])N1CCC(N(CCc2ccccc2)Cc2ccccc2)CC1`, the “activity change, negative = inhibition” value was -6.24%.
Take `Cc1ccn2c(=O)c(C(=O)NC(C)c3ccccc3)c(O)nc2c1` (stereo not given): the “activity change, negative = inhibition” value is -34.8% [at 34.4 µM].
As to `CCN1C(=O)c2ccccc2S(=O)c2ccc(C(=O)NCc3cccc(-c4ccccc4)c3)cc21` (stereo not given), the Potency was 22.5 µM (active).
`COc1ccc(CN2CCN(C(=O)c3cc4c(s3)CCC4)CC2)cc1`: the “activity change, negative = inhibition” value was -6.09%.
As to `N#Cc1nc(-c2cccc3ccccc23)oc1NCCC1CNC1`, the Potency was 15.8 µM (active).
As for `COc1ccc2nc(-c3cnn(Cc4ccccc4)c3)sc2c1`, the “activity change, negative = inhibition” value was -13%.
With `CCOc1ccccc1-n1c(CN2CCN(C(=O)c3ccco3)CC2)nc2cc(OC)c(OC)cc2c1=O`, the “activity change, negative = inhibition” value is 6.87%.
`COc1ccccc1CN1CCC(N(CCc2ccccc2)Cc2ccccc2)CC1`: the “activity change, negative = inhibition” value was -18.7%.
The same measure, in the same setting: as for `COc1ccc(-c2cc(C(=O)Nc3sc4c(c3C(N)=O)CCCC4)no2)cc1`, the figure is 0% [at 34.4 µM].
Turning to `O=C(CSc1n[nH]c2nc3ccccc3n12)Nc1cc(C(F)(F)F)ccc1Cl`, the Potency was 15.8 µM (active).
Turning to `CCc1cccc(C)c1Nc1c(-c2ccc(N(C)C)cc2)nc2ncccn12`, the “activity change, negative = inhibition” value was -28.1%.
`CCc1ccc(CNC(=O)c2cnc3c(C)cccn3c2=O)cc1`: the “activity change, negative = inhibition” value is -29.4% [at 34.4 µM].
For `O=C(CCCCc1cn(-c2cc3ccc(O)cc3oc2=O)nn1)NCCOCCOCCOc1ccc(-n2ncc3c2CCCC3NC(=O)c2ccccn2)cc1` (stereo not given), the Potency is 2.82 µM (active).
Turning to `CCOCCNC(=O)N1CCN(c2nc(C)cs2)CC1`, the Potency is 14.1 µM (active).
For `N#Cc1cccc(NC(=O)N2C[C@@H]3C[C@H](C2)c2ccc(-c4ccc(OC(F)(F)F)cc4)c(=O)n2C3)c1`, the “activity change, negative = inhibition” value was -16.3% [at 34.4 µM].
For `Cc1ccc(NC(=O)c2cnc3cc(C)ccn3c2=O)c(C)c1`, the “activity change, negative = inhibition” value is -50.3% [at 34.4 µM].
Take `COc1cc(O)c(C(CC(=O)N2CC(C)CC(C)C2)c2ccc(C(N)=O)cc2)c(OC)c1` (stereo not given): the Potency is 0.282 µM (active).
Regarding `CCc1ccc(NC(=O)Cn2c(=O)n(-c3ccccc3)c(=O)c3ccc(C(=O)NCc4ccc5c(c4)OCO5)cc32)cc1`, the “activity change, negative = inhibition” value is -22.9% [at 34.4 µM].
The same measure, in the same setting: with `COC(=O)c1ccc(CN2CCC(N(CCc3ccccc3)Cc3ccccc3)CC2)cc1` the figure was -10.1%; with `Cc1c2c(=O)n(-c3ccccc3)[nH]c2cc(=O)n1CCCN1CCOCC1`, -3.09%; with `COc1ccc(-n2ncc3c2CCCC3NC(=O)c2ccc(F)c(F)c2)cc1` (stereo not given), -18.8%.
In the case of `COC(=O)c1ccc(S(=O)(=O)N2CCC(c3nc4ccccc4s3)CC2)cc1`, the “activity change, negative = inhibition” value is -5.6%.
For the compound `COc1ccc(-c2nn(-c3ccccc3)cc2C(=O)Nc2ccccc2OC)cc1`, the “activity change, negative = inhibition” value was -57.3% [at 34.4 µM].
`Cc1ccc(CNS(=O)(=O)c2ccc3c(c2)CN(C(=O)c2cccnc2)CC3)o1`: the “activity change, negative = inhibition” value is -26% [at 34.4 µM].
For the compound `CC(=O)c1c(C)[nH]c2ccc(O)cc12`, the “activity change, negative = inhibition” value was 4.59% [at 34.4 µM].
Take `O=C(O)Cc1ccc(S(=O)(=O)N2CCCC2)s1`: the Potency is 11.3 µM (active).
